The text below walks through data of PubChem BioAssay.

The source made the active and inactive calls. How the calls were made is not given here.

The target of this assay is Pantothenate synthetase (Mycobacterium tuberculosis (strain ATCC 25618 / H37Rv)) (UniProt P9WIL5). As to the kind of experiment: Recombinant Mtb pantothenate synthetase (PanC) inhibitors, coupled enzyme, confirmatory (AID 375).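 Further: 0% = full reaction with vehicle and 100% = no enzyme background.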 As to conditions: coupled enzyme assay; at 10 µM, stronger effect = higher value.
Sequence of Pantothenate synthetase (Mycobacterium tuberculosis (strain ATCC 25618 / H37Rv)) (P9WIL5 whole entry, looked up): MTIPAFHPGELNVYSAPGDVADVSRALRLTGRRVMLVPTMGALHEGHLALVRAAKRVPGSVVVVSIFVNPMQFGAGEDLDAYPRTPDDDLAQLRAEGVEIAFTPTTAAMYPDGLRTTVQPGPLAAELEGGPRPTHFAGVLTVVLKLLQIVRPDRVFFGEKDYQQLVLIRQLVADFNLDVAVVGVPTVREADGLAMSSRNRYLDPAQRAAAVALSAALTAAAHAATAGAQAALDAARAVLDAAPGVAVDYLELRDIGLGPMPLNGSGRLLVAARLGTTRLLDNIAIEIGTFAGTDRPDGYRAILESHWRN
As a reminder, the inhibition is how much of the control response was suppressed. With `CC1(C)Cc2c(c(N3CCOCC3)nc3sc(C#N)c(N)c23)CS1`, the inhibition is 0% (inactive).

For `Cc1sc(NC(=O)CSc2nc(N)n(CC(=O)c3ccccc3)n2)c(C#N)c1C`, the inhibition is 4% (inactive).

`CCOC(=O)c1c(-c2cccs2)csc1NC(=O)CCCC(=O)O`: the inhibition was 0% (inactive).

As to `CN1CCc2c(sc3c2C(=O)NC(c2cccc(OC(=O)c4cccs4)c2)N3)C1` (stereo not given), the inhibition is 0% (inactive).

As to `N#CC1=C(N)C(C#N)(C#N)[C@H](c2ccsc2)[C@H]2COCC=C12`, the inhibition was 0% (inactive).

With `COc1cccc(-c2cc(C(=O)N3CCCc4ccccc43)no2)c1`, the inhibition is 0% (inactive).

As for `CNC(=O)CSc1nnc(-c2cccc(S(=O)(=O)N3CCOCC3)c2)n1-c1ccc(F)cc1`, the inhibition is 0% (inactive).

In the case of `CCOC(=O)CN1CC23C=CC(O2)C(C(=O)NC2CCCC2)C3C1=O` (stereo not given), the inhibition was 3% (inactive).

As to `Cc1nnc(NC(=O)CSc2nc3c(c(=O)n2C)SC(C)C3)s1` (stereo not given), the inhibition was 5% (inactive).

As to `Fc1ccc(C2C3=C(Nc4ncnn42)c2ccccc2OC3c2ccncc2)cc1` (stereo not given), the inhibition is 0% (inactive).

Regarding `COc1ccccc1NC(=O)c1nnn(CC(=O)Nc2ccccc2)c1N`, the inhibition was 1% (inactive).

Turning to `CC1CN(c2nc3ccccc3nc2C(C#N)C(=O)OC2CCCCC2)CC(C)O1` (stereo not given), the inhibition is 2% (inactive).

For the compound `COc1ccc(-c2nc3c(c(SCC(=O)N4CCOCC4)n2)COC(C)(C)C3)cc1`, the inhibition is 0% (inactive).

Consider `COc1ccccc1OCC(=O)NCC1CCCCC1`, for which the inhibition was 0% (inactive).

Take `O=C(CCNS(=O)(=O)c1ccc(Cl)cc1)NCc1ccccn1`: the inhibition is 0% (inactive).

For `CCCCCC1CC(CC(C)C(=O)Nc2nncs2)C(=O)O1` (stereo not given), the inhibition is 9% (inactive).

As to `Cn1c(=O)c2c(nc(NCc3ccccc3)n2CCCc2ccccc2)n(C)c1=O`, the inhibition was 0% (inactive).

For `O=C(NCc1ccccc1)N1CCn2c(nc3ccccc32)C1`, the inhibition was 3% (inactive).

Consider `CCn1cc(C(=O)NCCCOC)c(=O)c2cc(S(=O)(=O)N(C)C3CCCCC3)ccc21`, for which the inhibition was 2% (inactive).

`CCC(C)OC(=O)C1=C(C)NC2=C(C(=O)C(C(=O)OC)C(C)C2)C1c1ccc(N(C)C)cc1` (stereo not given): the inhibition was 0% (inactive).

On to `CC(C)(C)OC(=O)N1CCCC1C(=O)N1CCc2ccccc21` (stereo not given), for which the inhibition is 0% (inactive).

For `CC1=CCC2C(=O)N(c3nc(C)cc(C)n3)C(=O)C2C1` (stereo not given), the inhibition is 0% (inactive).

For the compound `CC(C)c1nc(NCC2CCCO2)c(C#N)c2c1COC(C)(C)C2` (stereo not given), the inhibition was 3% (inactive).

`O=S(NCc1ccco1)C12CC3CC(CC(C3)C1)C2` (stereo not given): the inhibition is 0% (inactive).

With `CCN(CC)CCOC(=O)C1(C2CCCCC2)CCCCC1`, the inhibition was 0% (inactive).

`O=C(CCn1[nH]c(=O)c2ccccc2c1=O)NCCO`: the inhibition was 0% (inactive).

As for `CCOCCCNC(=O)c1c[nH]c2ccc(S(=O)(=O)Nc3cccc(OC)c3)cc2c1=O`, the inhibition was 0% (inactive).

Turning to `CCOC(=O)C(C)n1cnc2c(nnn2Cc2ccc(C)cc2)c1=O` (stereo not given), the inhibition was 0% (inactive).

As to `CCOc1cc(NC(=O)c2ccco2)c(OCC)cc1NC(=O)CCC(=O)NCc1cccnc1`, the inhibition was 3% (inactive).

Regarding `O=C(c1noc2c1CCc1ccccc1-2)N1CCOCC1`, the inhibition is 0% (inactive).

For the compound `CCCCn1nnnc1NCc1cccs1`, the inhibition was 0% (inactive).

Take `O=C(COc1nnc2ccccn12)N1CCN(S(=O)(=O)c2ccccc2)CC1`: the inhibition was 1% (inactive).

Turning to `CCC(CO)Nc1ncnc2c1cnn2-c1ccc(Cl)cc1` (stereo not given), the inhibition is 6% (inactive).

`O=C(COc1ccc(S(=O)(=O)NC2CCCCC2)cc1Cl)NCC1CCCO1` (stereo not given): the inhibition was 0% (inactive).

Take `COCCn1c(SCc2csc(-c3ccccc3)n2)nc2ccccc21`: the inhibition was 5% (inactive).

Take `CN(C)c1nc(N(C)C)nc(N(C)C)n1`: the inhibition is 2% (inactive).

As to `COCCCNC(=O)CSc1ccc(Cl)cc1`, the inhibition was 0% (inactive).

For `O=C1C/C(=C/NCc2ccccc2)C(=O)N1`, the inhibition is 3% (inactive).

Take `COc1ccc(CCNC(=O)C2(C)CCC(=O)N2Cc2ccc3c(c2)OCO3)cc1OC` (stereo not given): the inhibition was 1% (inactive).

Regarding `O=C(NCc1ccco1)c1cc2cc3ccc(Cl)cc3nc2o1`, the inhibition was 4% (inactive).
